Compound activity deposited in PubChem BioAssay by Broad Institute.
Only some compounds are listed: those with a hit (about 2.3% of all), similar ones and a draw of the others.
Pf Dd2 inh: P. falciparum Dd2 growth inhibitors, primary screen, SYBR Green fluorescence, single dose replicates. 72 h; active compounds read low. activity change, % at 10 µM. 94,000 tested, 2.3% active; in the data active means activity change below about -80%
C diff growth: C. difficile growth inhibitors, primary screen, HTS; Clostridium difficile clinical isolate growth, OD600, 24 h; active compounds read low; growth activity, negative = inhibition, % at 16 µg/mL (by protocol); 86,000 tested, 0.25% active; AID 1259249, 2017;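 active means mean growth activity at or below -80% and every replicate also at or below -80%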;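 further: 0% = DMSO wells and -100% = levofloxacin 16 µg/mL wells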
* marks the source's active call; other numbers are inactive results; / = not tested or not shown; ! = a repeat was not active.

SMILES	Pf Dd2 inh	C diff growth
COc1ccc2c3c([nH]c2c1)[C@@H](CO)N(C)CC31CCN(C(=O)C2CC2)CC1	-67	-4
COc1ccc(S(=O)(=O)N(C)C[C@H]2Oc3ccc(NC(=O)Nc4cccc5ccccc45)cc3C(=O)N([C@H](C)CO)C[C@H]2C)cc1	19	-8
O=C(C[C@H]1CC[C@H]2[C@@H](COC[C@@H](O)CN2C(=O)Nc2ccc(Cl)cc2)O1)NC1Cc2ccccc2C1	-1	47
O=C(C[C@@H]1CC[C@@H]2[C@H](COC[C@H](O)CN2S(=O)(=O)c2ccccc2Cl)O1)NCc1ccccc1Cl	-5	/
O=C(C[C@@H]1CC[C@@H]2[C@H](COC[C@H](O)CN2C(=O)c2ccc(F)cc2)O1)NC1Cc2ccccc2C1	1	-1
C[C@H]1CCCCO[C@H](CN(C)C)[C@@H](C)CN([C@@H](C)CO)C(=O)c2cc(NC(=O)CCCCCC(=O)Nc3ccccc3N)ccc2O1	41	-7
C[C@H]1CN([C@@H](C)CO)C(=O)c2cc(C#CCc3ccccc3)cnc2O[C@@H]1CN(C)CC1CCCC1	-88*	-1
Cc1noc(C)c1S(=O)(=O)N(C)C[C@H]1OCCCC[C@H](C)Oc2ccc(NC(=O)c3ccccc3)cc2C(=O)N([C@H](C)CO)C[C@@H]1C	-31	12
COc1cccc(CN2C[C@@H]3N[C@H](C2)C3c2ccc(-c3ccncc3)cc2)c1 (stereo not given in full)	-89*!	-3
COc1cccc(S(=O)(=O)N(C)C[C@@H]2OCc3ccccc3-c3c(n(C)c4ccccc34)C(=O)N([C@H](C)CO)C[C@@H]2C)c1	-89*	-1
COc1ccc(NC(=O)N2CCCCN3[C@H](CO)[C@H](c4ccc(C#Cc5ccccc5)cc4)[C@@H]3C2)cc1	-84*	-15
Cc1ccccc1-c1cnc2c(c1)C(=O)N([C@@H](C)CO)C[C@H](C)[C@@H](CN(C)C(=O)c1ccc(F)cc1)O2	-35	-1
CO[C@H]1CN(C)C(=O)c2cc(NC(=O)c3ccccc3F)ccc2OC[C@H](C)N(C(=O)c2ccccc2F)C[C@H]1C	-87*	/
COc1ccc(CN(C)C[C@H]2Oc3c(NC(=O)c4ccc(-c5nccs5)cc4)cccc3C(=O)N([C@H](C)CO)C[C@@H]2C)cc1	-60	13
COc1cccc(CN2C[C@@H]3N[C@H](C2)C3c2ccc(-c3ccccc3OC)cc2)c1 (stereo not given in full)	-28	-97*!
COc1ccc(S(=O)(=O)N(C)C[C@H]2OCCCC[C@@H](C)Oc3ccc(NC(=O)Nc4ccc5c(c4)OCO5)cc3C(=O)N([C@H](C)CO)C[C@@H]2C)cc1	-66	1
CO[C@@H]1CN(C)C(=O)c2ccc(NC(=O)c3ccc4c(c3)OCO4)cc2OC[C@@H](C)N(Cc2ccc3c(c2)OCO3)C[C@H]1C	-85*	5
Cc1noc(C)c1NC(=O)N(C)C[C@@H]1Oc2c(NC(=O)CCCCCC(=O)Nc3ccccc3N)cccc2C(=O)N([C@@H](C)CO)C[C@@H]1C	30	-5
C[C@@H]1CN([C@@H](C)CO)S(=O)(=O)c2ccc(C#Cc3ccncc3)cc2O[C@H]1CN(C)S(=O)(=O)c1ccc(F)cc1	-86*	2
C[C@@H]1CCCCO[C@H](CN(C)S(=O)(=O)c2ccc(Cl)cc2)[C@@H](C)CN([C@@H](C)CO)C(=O)c2cc(NC(=O)c3ccccc3)ccc2O1	-83*	6
COc1cccc(C#Cc2cnc3c(c2)C(=O)N([C@@H](C)CO)C[C@@H](C)[C@@H](CN(C)C(=O)C2CC2)O3)c1	-45	/
C[C@@H]1CN([C@H](C)CO)C(=O)Cc2cc(NC(=O)Cn3cnnn3)ccc2O[C@@H]1CN(C)Cc1ccc(Oc2ccccc2)cc1	-31	11
COc1ccc(NC(=O)Nc2cccc3c2O[C@@H](CN(C)Cc2ccc(C(=O)Nc4ccccc4N)cc2)[C@@H](C)CN([C@H](C)CO)C3=O)cc1	-66	3
CCCN(C)C[C@H]1OCCCC[C@H](C)Oc2ccc(NS(=O)(=O)c3c(C)noc3C)cc2C(=O)N([C@@H](C)CO)C[C@@H]1C	-89*	-3
C[C@H]1CN([C@@H](C)CO)C(=O)Cc2cc(NC(=O)CCCCCC(=O)Nc3ccccc3N)ccc2O[C@H]1CN(C)S(=O)(=O)c1ccc(Cl)cc1	-94*	/
SMILES	Pf Dd2 inh	C diff growth
Cc1noc(C)c1NC(=O)Nc1ccc2c(c1)C(=O)N([C@@H](C)CO)C[C@@H](C)[C@@H](CN(C)C(=O)NC(C)C)OCCCC[C@@H](C)O2	6	2
O=C(Nc1cc(F)ccc1F)N1C[C@@H]2[C@H](c3ccccc31)[C@H](CO)N2Cc1ccncc1	5	5
COc1ccc2c3c(n(C)c2c1)[C@@H](CO)N(Cc1ccc(F)cc1)CC31CCN(CC2CCOCC2)CC1	-49	4
Cc1noc(C)c1S(=O)(=O)N(C)C[C@@H]1Oc2ccc(NC(=O)CCCCCC(=O)Nc3ccccc3N)cc2CC(=O)N([C@@H](C)CO)C[C@H]1C	-7	-9
COCc1cn([C@H]2C[C@@H]3O[C@@H](CO)CC[C@@H]3O[C@@H]2CCc2ccc(-c3ccc(OC)cc3)cc2)nn1	-64	-5
C[C@H]1CCCCO[C@H](CN(C)C(=O)C2CCCCC2)[C@@H](C)CN([C@@H](C)CO)C(=O)c2cc(NS(C)(=O)=O)ccc2O1	9	-6
COc1ccc(S(=O)(=O)N(C)C[C@@H]2Oc3ccc(NC(=O)NC4CCCCC4)cc3C(=O)N([C@@H](C)CO)C[C@@H]2C)cc1	-23	-3
CO[C@H](CN(C)Cc1nccs1)[C@H](C)CN([C@H](C)CO)S(=O)(=O)c1ccc(C)cc1	6	/
COc1ccc(S(=O)(=O)Nc2ccc3c(c2)C(=O)N([C@H](C)CO)C[C@@H](C)[C@H](CN(C)C(=O)NC2CCCCC2)OCCCC[C@H](C)O3)cc1	-48	-11
C[C@@H]1CN([C@@H](C)CO)S(=O)(=O)c2ccc(-c3ccc(C(=O)N(C)C)cc3)cc2O[C@H]1CN(C)Cc1ccc2c(c1)OCO2	-84*	-2
C[C@@H]1CCCCO[C@H](CN(C)Cc2ccc(C(F)(F)F)cc2)[C@H](C)CN([C@H](C)CO)C(=O)c2cc(NC(=O)CCCN(C)C)ccc2O1	-87*	-2
C[C@@H]1CCCCO[C@@H](CN(C)C(=O)Nc2ccc(F)cc2)[C@H](C)CN([C@H](C)CO)C(=O)c2cc(NS(=O)(=O)c3cccs3)ccc2O1	-86*	2
CC(=O)N(C)C[C@@H]1Oc2ncc(C#Cc3ccc(F)cc3)cc2C(=O)N([C@H](C)CO)C[C@H]1C	17	0
COc1ccc(NC(=O)Nc2ccc3c(c2)C(=O)N([C@H](C)CO)C[C@H](C)[C@H](CN(C)Cc2ccc(Cl)c(Cl)c2)OCCCC[C@H](C)O3)cc1	14	-1
C[C@H]1CCCCO[C@@H](CN(C)CC2CCCCC2)[C@@H](C)CN([C@@H](C)CO)C(=O)c2cc(NC(=O)Nc3ccc4c(c3)OCO4)ccc2O1	-81*	-6
